Consider 27 compounds from PubChem BioAssay (NCATS).

Results filed as inconclusive are left out. Calls of active or inactive are those of the source. Unless noted, the call rests on the fitted dose curve; in most records, active means well fitted curve in the direction sought with a large enough effect; inconclusive means small, poorly fitted or top-dose-only effect, or another doubt; inactive means no such curve, though single readings can be large; an effect the other way counts as inactive or inconclusive.

The nature of assay [1]: qHTS assay for measurement of the activity of small molecule inhibitors on Zika virus induced Caspase-3 activity in human astrocytoma cells (AID 1224859). Further: potency means the concentration at half of the fitted maximal effect. The essentials: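 Caspase activation in ZIKV-infected SNB-19 cells (2 FFU/cell, 6 h) measured by Caspase-Glo 3/7 luminescence after 30 min RT; compound pre-incubated 1 h; normalised to uninfected and infected controls.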

The target of assay [2] is Atrial natriuretic peptide receptor 1 (Homo sapiens) (UniProt P16066). The experiment in a line: Natriuretic polypeptide receptor (hNpr1) antagonism - Pilot screen (AID 1347049; calls by dose curve;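 further: agonist-evoked cGMP luminescence read 20 min after hNppA addition; series mostly up to about 58 µM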). The procedure, abridged:
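Readout is cGMP-driven firefly luciferase luminescence in HEK293 cells carrying hNpr1 and a PDE5-domain GloSensor, read before and 20 min after 0.1 nM hNppA stimulation. Cells had 2% substrate reagent for 2 h and test compound for 30 min.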

The target of assay [3] is Atrial natriuretic peptide receptor 2 (Homo sapiens) (UniProt P20594). Briefly: Natriuretic polypeptide receptor (hNpr2) antagonism - Pilot subtype selectivity assay (AID 1347050; calls by dose curve). The procedure, abridged: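 Pilot selectivity screen against hNpr2: HEK293 cGMP-sensor cells are treated with LOPAC1280 compounds, then with hNppC peptide at 1 nM final. The cGMP-driven luminescence change over 20 min at room temperature is the read-out.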
Chain of Atrial natriuretic peptide receptor 2 (Homo sapiens) (P20594 whole entry, looked up): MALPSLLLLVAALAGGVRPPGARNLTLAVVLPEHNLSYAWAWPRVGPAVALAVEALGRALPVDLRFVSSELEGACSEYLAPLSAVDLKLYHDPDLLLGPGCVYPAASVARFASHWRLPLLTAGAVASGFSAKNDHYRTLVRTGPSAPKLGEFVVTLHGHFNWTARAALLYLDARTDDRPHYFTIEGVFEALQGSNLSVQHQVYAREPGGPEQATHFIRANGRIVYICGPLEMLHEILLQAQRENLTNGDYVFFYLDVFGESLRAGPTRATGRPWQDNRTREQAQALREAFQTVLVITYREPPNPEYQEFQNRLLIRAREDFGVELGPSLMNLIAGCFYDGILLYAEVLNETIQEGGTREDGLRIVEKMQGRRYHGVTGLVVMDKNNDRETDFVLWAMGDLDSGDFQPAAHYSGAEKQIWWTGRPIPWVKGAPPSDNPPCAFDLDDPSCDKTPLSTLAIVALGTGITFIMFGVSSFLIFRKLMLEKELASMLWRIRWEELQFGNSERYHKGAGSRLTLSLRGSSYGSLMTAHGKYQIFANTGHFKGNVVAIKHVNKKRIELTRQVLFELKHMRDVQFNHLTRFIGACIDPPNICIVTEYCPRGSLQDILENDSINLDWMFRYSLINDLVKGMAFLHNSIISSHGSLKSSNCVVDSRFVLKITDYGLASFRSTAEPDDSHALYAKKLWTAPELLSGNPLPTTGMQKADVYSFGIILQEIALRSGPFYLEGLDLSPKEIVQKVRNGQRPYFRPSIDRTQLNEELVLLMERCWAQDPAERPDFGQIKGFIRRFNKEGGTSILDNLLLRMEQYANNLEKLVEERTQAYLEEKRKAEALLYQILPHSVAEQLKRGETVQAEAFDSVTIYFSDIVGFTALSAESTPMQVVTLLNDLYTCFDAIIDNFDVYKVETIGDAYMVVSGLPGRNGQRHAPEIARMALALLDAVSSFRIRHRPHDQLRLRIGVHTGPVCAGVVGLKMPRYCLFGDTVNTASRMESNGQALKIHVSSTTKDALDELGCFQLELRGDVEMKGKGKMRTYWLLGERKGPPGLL

The target in assay [4] is T1, Tyrosine-protein phosphatase non-receptor type substrate 1 (Homo sapiens) + Leukocyte surface antigen CD47 (Homo sapiens) (UniProt P78324+Q08722). Briefly: CD47-SIRPalpha protein protein interaction - LANCE assay qHTS validation (AID 1347057; active means well fitted curve in the direction sought with a large enough effect in the signal ratio, with a control signal flat, not every such curve was filed as active; the % refers to the signal ratio; further: potency means the concentration at half of the fitted maximal effect). The procedure, abridged:
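First, His-tagged CD47 and Eu-labelled anti-His antibody met the compound for 30 min; next, site-specifically biotinylated SIRPalpha was added for 30 min; finally streptavidin-APC was added before reading the TR-FRET ratio.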
On the technique in general: In TR-FRET formats the signal depends on donor and acceptor labels being close together.

Assay [5] has as its target Parathyroid hormone/parathyroid hormone-related peptide receptor (Homo sapiens) (UniProt Q03431). The experiment in a line: qHTS for PTHR1 Agonists: Optimization Screen against the NCGC LOPAC library (AID 1347079).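 Further: GloSensor cAMP luminescence in HEK-293 GP2 cells expressing human PTHR1 with IBMX.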 The procedure, abridged:
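Compounds were tested across a qHTS titration. PTHR1-expressing GP2 cells report cAMP rises via GloSensor luminescence after 1 hr compound exposure at 37C with IBMX present.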
(qHTS replaces the single test concentration by a dilution series.)

A short description of assay [6]: NS1 protein of Zika virus - qHTS assay to identify small molecule inhibitors in human HEK 293 cells (AID 1347053). Further: series mostly up to about 46 µM; nearly all actives have a fitted effect of over 55% in size. The procedure, abridged: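 Inhibition of NS1 expression was scored in HEK 293 cells given compound 1 h ahead of MR766 virus (MOI = 0.5). Following 24 h at 37 C, two anti-NS1 antibodies generated a TR-FRET signal, scaled between uninfected and infected controls.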

Assay [7] concerns the target T1, Tyrosine-protein phosphatase non-receptor type substrate 1 (Homo sapiens) + Leukocyte surface antigen CD47 (Homo sapiens). The experiment in a line: CD47-SIRPalpha protein protein interaction - Alpha assay qHTS validation (AID 1347059).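 Further: bead proximity luminescence from CD47 binding SIRPalpha after compound preincubation with SIRPalpha.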 The procedure, abridged:
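Binding is measured by AlphaScreen proximity: Ni-NTA acceptor beads capture His-CD47, streptavidin donor beads capture biotin-SIRPalpha. Each of three additions (SIRPalpha with compound, CD47, beads) incubates 30 min at room temperature protected from light.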

A short description of assay [8]: qHTS of pediatric cancer cell lines to identify multiple opportunities for drug repurposing: Primary screen for TC32 cells (AID 1347089). Further: nearly all actives have a fitted effect of over 60% in size. Further: potency means the concentration at half of the fitted maximal effect. The procedure, abridged: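 TC32 cells, 500-1,000/well in growth medium, compound-treated 48 h at 37 °C; viability from CellTiter-Glo luminescence. Primary screen: MIPE 11-point (0.78 nM–46 µM final), NPC 8-point (0.59 nM–46 µM final); confirmatory at 11-point dilutions.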

The nature of assay [9]: qHTS of pediatric cancer cell lines to identify multiple opportunities for drug repurposing: Primary screen for DAOY cells (AID 1347090). Further: nearly all actives have a fitted effect of over 55% in size. Further: potency means the concentration at half of the fitted maximal effect. The procedure, abridged:
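Cell viability, CellTiter-Glo luminescence; 500-1,000 cells/well, 8- or 11-point titration, 48 h compound exposure at 37 degrees C, 5% CO2. Controls: DMSO neutral, bortezomib 2.3 µM final as positive.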

Assay [10] has as its target T1, Tyrosine-protein phosphatase non-receptor type substrate 1 (Homo sapiens) + Leukocyte surface antigen CD47 (Homo sapiens). The experiment in a line: CD47-SIRPalpha protein protein interaction - HTRF assay qHTS validation (AID 1347058; active means well fitted curve in the direction sought with a large enough effect in the signal ratio, not every such curve was filed as active; the % refers to the signal ratio;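 further: recombinant soluble extracellular CD47 with His tag and biotinylated SIRPalpha domains; series mostly up to about 38 µM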). The procedure, abridged: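 TR-FRET read (Ch1/Ch2 ratio) of soluble extracellular CD47 and Avi-biotinylated SIRPalpha domains in PBS pH 7.4 with 0.05% IGEPAL; 7-point compound titration. Sequential 30 min room-temperature steps; non-biotinylated SIRPalpha as control inhibitor.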

Assay [11] in a line: Natriuretic polypeptide receptor (hNpr1) antagonism - Pilot counterscreen GloSensor control cell line (AID 1347045; calls by dose curve; further: series mostly up to about 38 µM). The essentials:
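HEK293 cells carrying the GloSensor cGMP sensor (GIP/pGS-40F) were loaded with 2% GloSensor reagent for 2 h, exposed to compounds for 30 min, and then stimulated with 50 uM sodium nitroprusside for 20 min at room temperature.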

Chain of Parathyroid hormone/parathyroid hormone-related peptide receptor (Homo sapiens) (Q03431 whole entry, looked up): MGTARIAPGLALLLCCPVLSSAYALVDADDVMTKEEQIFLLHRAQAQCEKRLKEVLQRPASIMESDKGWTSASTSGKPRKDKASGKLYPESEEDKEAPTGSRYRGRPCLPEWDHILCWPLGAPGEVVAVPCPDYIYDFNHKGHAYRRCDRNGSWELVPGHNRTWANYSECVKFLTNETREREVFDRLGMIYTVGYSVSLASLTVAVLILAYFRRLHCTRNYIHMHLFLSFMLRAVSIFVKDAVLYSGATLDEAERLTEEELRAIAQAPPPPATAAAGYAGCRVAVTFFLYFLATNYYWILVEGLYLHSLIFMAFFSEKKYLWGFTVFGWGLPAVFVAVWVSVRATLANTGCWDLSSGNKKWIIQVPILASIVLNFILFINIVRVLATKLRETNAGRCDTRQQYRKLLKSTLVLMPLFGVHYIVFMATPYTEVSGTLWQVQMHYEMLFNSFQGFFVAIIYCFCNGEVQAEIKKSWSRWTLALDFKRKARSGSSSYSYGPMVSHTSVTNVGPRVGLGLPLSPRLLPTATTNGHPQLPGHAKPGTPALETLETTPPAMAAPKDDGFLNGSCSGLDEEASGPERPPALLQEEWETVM
T1 sequence (P78324 whole entry, looked up): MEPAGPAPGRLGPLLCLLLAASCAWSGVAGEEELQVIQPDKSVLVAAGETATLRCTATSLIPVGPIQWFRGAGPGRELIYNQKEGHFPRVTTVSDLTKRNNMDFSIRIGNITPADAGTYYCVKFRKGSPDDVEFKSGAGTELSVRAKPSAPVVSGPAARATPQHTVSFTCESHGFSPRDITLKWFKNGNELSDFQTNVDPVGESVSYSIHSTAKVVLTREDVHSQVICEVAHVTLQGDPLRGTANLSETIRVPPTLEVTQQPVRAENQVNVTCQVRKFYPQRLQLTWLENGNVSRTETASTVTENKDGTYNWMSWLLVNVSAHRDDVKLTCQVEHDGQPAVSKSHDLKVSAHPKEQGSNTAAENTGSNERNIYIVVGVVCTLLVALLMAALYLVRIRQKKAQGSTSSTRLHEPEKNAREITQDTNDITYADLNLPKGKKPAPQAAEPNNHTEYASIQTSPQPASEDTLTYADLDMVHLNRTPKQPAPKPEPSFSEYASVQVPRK
T1 sequence (Q08722 whole entry, looked up): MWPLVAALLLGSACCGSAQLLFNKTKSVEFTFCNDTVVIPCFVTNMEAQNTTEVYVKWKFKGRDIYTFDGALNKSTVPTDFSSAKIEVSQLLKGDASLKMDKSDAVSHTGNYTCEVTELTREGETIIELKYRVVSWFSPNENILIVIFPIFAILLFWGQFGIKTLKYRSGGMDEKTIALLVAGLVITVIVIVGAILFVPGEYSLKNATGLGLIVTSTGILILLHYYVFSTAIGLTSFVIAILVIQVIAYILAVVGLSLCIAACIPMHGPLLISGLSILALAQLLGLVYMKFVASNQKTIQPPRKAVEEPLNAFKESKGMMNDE
Chain of Atrial natriuretic peptide receptor 1 (Homo sapiens) (P16066 whole entry, looked up): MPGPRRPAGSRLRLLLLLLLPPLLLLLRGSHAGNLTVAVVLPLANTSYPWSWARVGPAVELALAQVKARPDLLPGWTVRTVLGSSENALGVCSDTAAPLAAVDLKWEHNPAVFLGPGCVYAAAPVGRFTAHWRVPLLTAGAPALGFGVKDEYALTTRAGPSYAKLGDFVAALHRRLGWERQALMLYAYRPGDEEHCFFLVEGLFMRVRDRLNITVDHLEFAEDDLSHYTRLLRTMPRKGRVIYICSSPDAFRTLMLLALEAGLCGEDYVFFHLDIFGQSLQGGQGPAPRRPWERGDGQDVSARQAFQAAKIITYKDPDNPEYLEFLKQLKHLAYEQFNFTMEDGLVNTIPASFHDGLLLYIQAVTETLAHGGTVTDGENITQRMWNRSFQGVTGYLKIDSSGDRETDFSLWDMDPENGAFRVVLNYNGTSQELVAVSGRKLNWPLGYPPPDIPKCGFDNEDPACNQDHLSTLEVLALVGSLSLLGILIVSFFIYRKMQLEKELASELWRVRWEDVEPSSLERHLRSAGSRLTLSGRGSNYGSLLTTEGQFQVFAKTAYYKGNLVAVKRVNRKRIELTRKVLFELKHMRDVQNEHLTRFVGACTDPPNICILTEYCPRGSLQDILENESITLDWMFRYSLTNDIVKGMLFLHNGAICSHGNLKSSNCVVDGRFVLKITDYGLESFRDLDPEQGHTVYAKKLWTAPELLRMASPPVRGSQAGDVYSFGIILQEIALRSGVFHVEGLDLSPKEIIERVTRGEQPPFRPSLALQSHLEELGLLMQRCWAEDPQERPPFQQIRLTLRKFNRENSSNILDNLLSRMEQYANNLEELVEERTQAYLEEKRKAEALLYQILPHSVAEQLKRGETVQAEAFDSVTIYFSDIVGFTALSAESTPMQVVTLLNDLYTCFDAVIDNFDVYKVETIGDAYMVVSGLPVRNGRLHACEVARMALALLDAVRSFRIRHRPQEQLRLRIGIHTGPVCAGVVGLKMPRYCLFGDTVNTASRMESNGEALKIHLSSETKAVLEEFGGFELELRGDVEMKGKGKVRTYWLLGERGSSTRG

As for `OCC1O[C@H]([S-])[C@H](O)[C@@H](O)[C@@H]1O.[Au+]` (some centres undefined), the Potency result in assay [1], in assay [2], in [3] and in assay [5] was “inactive” each time. In addition, the Potency in assay [4] was 5.85 µM (active).

In the case of `CCCCC/C=C\CC(O)/C=C/c1cccc(CC(O)CCCCO)n1` (centres undefined), the Potency entry in assay [1] and in [3] was “inactive” each time.

For `O=Nc1ccc2oc(=O)ccc2c1`, the Potency entry in assay [1], in assay [2], in assay [6], in [4], in assay [7] and in assay [5] was “inactive” in each case.

In the case of `COc1ccccc1N1CCN(CCN(C(=O)c2ccc(I)cc2)c2ccccn2)CC1`, the Potency result in assay [1] and in assay [5] was “inactive” each time.

With `CCCCCCCCCCCCOCCO`, the Potency entry in assay [1], in [6], in assay [8] and in [9] was “inactive” in each case.

Take `CC[C@@H](C)[C@H]1O[C@]2(CC[C@H]1C)C[C@@H]1C[C@@H](CC=C(C)[C@@H](O[C@H]3C[C@H](OC)[C@@H](O[C@H]4C[C@H](OC)[C@@H](O)[C@H](C)O4)[C@H](C)O3)[C@@H](C)C=CC=C3CO[C@@H]4[C@H](O)C(C)=C[C@@H](C(=O)O1)[C@]34O)O2`: the Potency entry in assay [1], in [2], in assay [3], in assay [4] and in assay [7] was “inactive” throughout. The outcome in [10] was inactive.

With `CCCCCCCCCCCCCCCCCC(=O)NCC(COP(=O)([O-])OCC[N+](C)(C)C)OCC` (centres undefined), the Potency result in assay [1], in assay [2] and in assay [5] was “inactive” in each case.

Regarding `Cn1cc(C2=C(c3ccc(Cl)cc3Cl)C(=O)NC2=O)c2ccccc21`, the Potency result in assay [1], in assay [2], in assay [3], in assay [6], in [4] and in [7] was “inactive” in each case. For the same compound, in [10], the result was inactive.

`Nc1nc(Nc2ccccc2)nc2c1ncn2[C@@H]1O[C@H](CO)[C@@H](O)[C@H]1O`: the Potency entry in assay [1], in [2], in assay [3], in assay [6], in assay [4] and in [7] was “inactive” in each case. In assay [10], the outcome was inactive.

For the compound `O=C(c1ccc(OCCCc2cnc[nH]2)cc1)C1CC1`, the Potency entry in assay [1], in assay [2], in assay [3], in assay [4], in assay [7] and in assay [5] was “inactive” in each case. Moreover, in assay [10], the result was inactive.

Turning to `CCCCCCCCCCCCCCCC(=O)NCC(COP(=O)([O-])OCC[N+](C)(C)C)OCC` (centres undefined), the Potency entry in [1], in [11], in assay [3] and in assay [5] was “inactive” throughout.

For `Nc1nc(SCc2ccc([N+](=O)[O-])cc2)c2ncn([C@@H]3O[C@H](CO)[C@@H](O)[C@H]3O)c2n1`, the Potency entry in assay [1], in assay [2], in assay [3], in assay [6], in assay [4] and in assay [7] was “inactive” in each case.

As for `COc1ccc(NC(=O)/C=C/c2ccc(Cl)cc2)cc1`, the Potency in assay [1] is 5.62 µM (active). Besides, the Potency entry in [6], in assay [4], in assay [7] and in [5] was “inactive” each time.

Regarding `COc1ccnc2c1CCCCC2S(=O)c1nc2ccccc2[nH]1` (centres undefined), the Potency result in assay [1], in [6], in assay [8] and in assay [9] was “inactive” throughout.

Consider `O=C(O)/C=C\C(=O)O`, for which the Potency result in assay [1], in assay [6], in [8] and in assay [9] was “inactive” in each case.

As to `N#C/C(=C\c1ccc(O)c(O)c1)C(=O)NCc1ccccc1`, the Potency entry in [1], in [2] and in assay [3] was “inactive” in each case.

Take `C#CCN1C(C)=C(C(=O)OC)C(c2cccc([N+](=O)[O-])c2)C(C(=O)OCC)=C1C` (centres undefined): the Potency result in [1], in [2] and in assay [5] was “inactive” in each case.

For `O=P(O)(O)C(Cl)(Cl)P(=O)(O)O`, the Potency result in assay [1], in assay [2], in [3], in [6], in assay [4] and in [7] was “inactive” throughout. Moreover, in assay [5], the Potency entry was “inactive”. In assay [10], the outcome was inactive.

On to `CCCCCC(O)c1cccc(OCc2ccc3ccccc3n2)c1` (centres undefined), for which the Potency result in [1] and in [5] was “inactive” throughout.

As to `Nc1ncnc2c1c(I)cn2[C@@H]1C[C@H](N)[C@@H](O)[C@H]1O`, the Potency entry in assay [1], in [2] and in assay [5] was “inactive” throughout.

Take `OC[C@H]1O[C@@H](n2cnc3c(Nc4ccccc4)ncnc32)[C@H](O)[C@@H]1O`: the Potency result in assay [1], in [2], in [3] and in assay [5] was “inactive” throughout.

Regarding `O=C(O)Cc1ccc2c(c1)C(=O)c1ccccc1CO2`, the Potency entry in assay [1], in [6], in assay [8] and in assay [9] was “inactive” each time.

On to `C[N+]1(C)[C@@H]2CC(OC(=O)[C@H](CO)c3ccccc3)C[C@H]1[C@@H]1O[C@@H]12` (some centres undefined), for which the Potency result in assay [1], in [6], in assay [8] and in [9] was “inactive” throughout.

On to `COC(=O)Nc1nc2ccc(C(=O)C3CC3)cc2[nH]1`, for which the Potency entry in assay [1] and in [6] was “inactive” throughout. The Potency in assay [8] is 1.33 µM (active); in assay [9], 1.06 µM (active).

For the compound `CCCCCCCC/C=C/C(=O)O`, the Potency result in [1], in assay [6], in [8] and in [9] was “inactive” in each case.

For `CCCCC#Cc1nc(NC)c2ncn([C@@H]3O[C@H](CO)[C@@H](O)[C@H]3O)c2n1`, the Potency entry in assay [1], in [11], in [3], in [6], in assay [7] and in assay [5] was “inactive” each time. Besides, the result in assay [10] was inactive.

Consider `CN=c1nc(-c2ccccc2)n(-c2ccccc2)s1`, for which the Potency entry in assay [1], in [6], in assay [4], in [7] and in assay [5] was “inactive” each time. In addition, the result in assay [10] was inactive.
